Reference: the supplement of paper PMC8728848
Shown is part of a subset that was picked to be rich in the strongest signals.

Tests used:
Assay in all cases: glycan array binding signal (z-score within array); higher = stronger binding
Settings in all cases: glycan notation: IUPAC condensed, linker removed
GalNAc(b1-3)GlcNAc = target: GalNAc(b1-3)GlcNAc
How it was run: (§1)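 Glycan array data came from 3228 arrays in the Consortium for Functional Glycomics database, and only arrays with an available protein sequence were kept. Glycan names were put into IUPAC-condensed notation, and columns mapping to the same glycan were averaged. The binding signal is a within-array Z-score, averaged across arrays of one protein sequence run at different concentrations or buffers and across linkers. A negative Z-score can be read as non-binding.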

[1] = target: Glc(a1-4)Glc(a1-4)Glc(a1-4)Glc
How it was run: as §1

Glc(b1-6)Glc = target: Glc(b1-6)Glc
How it was run: as §1

[2] = target: GlcNAc(b1-2)Man(a1-3)[GlcNAc(b1-2)Man(a1-6)]Man(b1-4)GlcNAc(b1-4)GlcNAc
How it was run: as §1

[3] = target: GlcNAc(b1-2)[GlcNAc(b1-4)]Man(a1-3)[GlcNAc(b1-4)][GlcNAc(b1-2)[GlcNAc(b1-6)]Man(a1-6)]Man(b1-4)GlcNAc(b1-4)GlcNAc
How it was run: as §1

[4] = target: GlcNAc(b1-3)Gal(b1-4)GlcNAc(b1-3)Gal(b1-4)GlcNAc(b1-3)GalNAc
How it was run: as §1

GlcNAc(b1-6)GalNAc = target: GlcNAc(b1-6)GalNAc
How it was run: as §1

[5] = target: Man(a1-2)Man(a1-2)Man(a1-6)[Man(a1-3)]Man
How it was run: as §1

[6] = target: Man(a1-2)Man(a1-3)[Man(a1-6)]Man(a1-6)[Man(a1-2)Man(a1-3)]Man(b1-4)GlcNAc(b1-4)GlcNAc
How it was run: as §1

Man(a1-3)[Man(a1-6)]Man = target: Man(a1-3)[Man(a1-6)]Man
How it was run: as §1

[7] = target: Man(a1-3)[Man(a1-6)]Man(a1-6)[Man(a1-3)]Man
How it was run: as §1

[8] = target: Man(a1-3)[Man(a1-6)]Man(b1-4)GlcNAc(b1-4)GlcNAc
How it was run: as §1

[9] = target: Man(a1-3)[Man(a1-6)]Man(b1-4)GlcNAc(b1-4)[Fuc(a1-6)]GlcNAc
How it was run: as §1

Man(b1-4)GlcNAc = target: Man(b1-4)GlcNAc
How it was run: as §1

MurNAc(b1-4)GlcNAc = target: MurNAc(b1-4)GlcNAc
How it was run: as §1

[10] = target: Neu5Ac(a2-3)Gal(b1-3)GalNAc6S
How it was run: as §1

[11] = target: Neu5Ac(a2-3)Gal(b1-3)[Fuc(a1-4)]GlcNAc(b1-3)Gal(b1-4)[Fuc(a1-3)]GlcNAc
How it was run: as §1

[12] = target: Neu5Ac(a2-3)Gal(b1-4)GlcNAc(b1-2)Man(a1-3)[GlcNAc(b1-4)][Neu5Ac(a2-3)Gal(b1-4)GlcNAc(b1-2)Man(a1-6)]Man(b1-4)GlcNAc(b1-4)GlcNAc
How it was run: as §1

[13] = target: Neu5Ac(a2-3)Gal(b1-4)GlcNAc(b1-3)Gal
How it was run: as §1

[14] = target: Neu5Ac(a2-3)Gal(b1-4)GlcNAc(b1-3)Gal(b1-4)GlcNAc(b1-3)Gal(b1-4)GlcNAc
How it was run: as §1

[15] = target: Neu5Ac(a2-3)Gal(b1-4)GlcNAc(b1-3)Gal(b1-4)GlcNAc(b1-3)Gal(b1-4)GlcNAc(b1-2)Man(a1-3)[Neu5Ac(a2-3)Gal(b1-4)GlcNAc(b1-3)Gal(b1-4)GlcNAc(b1-3)Gal(b1-4)GlcNAc(b1-2)Man(a1-6)]GalNAc
How it was run: as §1

[16] = target: Neu5Ac(a2-3)Gal(b1-4)GlcNAc(b1-3)Gal(b1-4)[Fuc(a1-3)]GlcNAc
How it was run: as §1

[17] = target: Neu5Ac(a2-6)Gal(b1-4)GlcNAc(b1-2)Man(a1-3)[Neu5Ac(a2-3)Gal(b1-4)GlcNAc(b1-2)Man(a1-6)]Man(b1-4)GlcNAc(b1-4)GlcNAc
How it was run: as §1

[18] = target: Neu5Ac(a2-6)Gal(b1-4)GlcNAc(b1-2)Man(a1-3)[Neu5Ac(a2-6)Gal(b1-4)GlcNAc(b1-2)Man(a1-6)]Man(b1-4)GlcNAc(b1-4)[Fuc(a1-6)]GlcNAc
How it was run: as §1

[19] = target: Neu5Ac(a2-6)Gal(b1-4)GlcNAc(b1-2)Man(a1-6)Man(b1-4)GlcNAc(b1-4)GlcNAc
How it was run: as §1

[20] = target: Neu5Ac(a2-6)Gal(b1-4)GlcNAc(b1-3)Gal(b1-4)[Fuc(a1-3)]GlcNAc(b1-3)Gal(b1-4)[Fuc(a1-3)]GlcNAc
How it was run: as §1

Neu5Ac(a2-8)Neu5Ac = target: Neu5Ac(a2-8)Neu5Ac
How it was run: as §1

[21] = target: Neu5Ac(a2-8)Neu5Ac(a2-3)Gal(b1-4)GlcNAc
How it was run: as §1

B1: Blon2468mut (Bifidobacterium longum) (protein)
chain: MTFIKQMMPRYVASMTAGIVAAAMAATCAFAPVANADAVSPTQETIQSTGRHFMVYYRAWRDVTMKGVNTDLPDDNWISMYDIPYGVDVVNIFSYVPSGQEEQAQPFYDKLKSDYAPYLHSRGIKLVRGIDYTGVAVNGFRTFMKEQNKTESEATEADYDAYAKQVIDKYMISVGLDGLDIDMQAHPNDADVKISDNVIRALSKHIGPKSAKPDTTMFLYDTNGSYLNPFKNVAECFDYVAYQQYGSSSDRTARAAADYQPYIGNEFVPGLTFPEEGDMNNRWYDATEPYEESHFYQVASYVREHNLGGMFVYALDRDGRNYDEDLRRIVPSNLLWTKTAIAESEGMALDTAKTAANHYLDRMSLRQVIDDNAASADKARDMVGKAANLYETNKAVLGGDYGEGFSNTYDPTLEAGLLGIDISVLQQQIDKSSEIIGADTAESDAKTALRMARDAAIDGLTGKIYTADQVSAWSQALKAALDATVPVPTPDSTDQNGNRDKVTNHKVQGQPKQLSATGISTDIIVAVGVTLAIAGVALSLSRKLS
glycan array binding signal (z-score) (GalNAc(b1-3)GlcNAc): -0.05 | glycan array binding signal (z-score) [1]: -0.064 | glycan array binding signal (z-score) (Glc(b1-6)Glc): -0.029 | glycan array binding signal (z-score) [2]: -0.069 | glycan array binding signal (z-score) [3]: -0.091 | glycan array binding signal (z-score) [4]: -0.065 | glycan array binding signal (z-score) (GlcNAc(b1-6)GalNAc): -0.094 | glycan array binding signal (z-score) [5]: -0.034 | glycan array binding signal (z-score) [6]: -0.083 | glycan array binding signal (z-score) (Man(a1-3)[Man(a1-6)]Man): -0.056 | glycan array binding signal (z-score) [7]: 0.323 | glycan array binding signal (z-score) [8]: 6.11 | glycan array binding signal (z-score) [9]: 22.6 | glycan array binding signal (z-score) (Man(b1-4)GlcNAc): -0.072 | glycan array binding signal (z-score) (MurNAc(b1-4)GlcNAc): -0.087 | glycan array binding signal (z-score) [10]: -0.077 | glycan array binding signal (z-score) [11]: 0.065 | glycan array binding signal (z-score) [12]: -0.063 | glycan array binding signal (z-score) [13]: -0.065 | glycan array binding signal (z-score) [14]: -0.05 | glycan array binding signal (z-score) [15]: -0.005 | glycan array binding signal (z-score) [16]: -0.04 | glycan array binding signal (z-score) [17]: 0.012 | glycan array binding signal (z-score) [18]: -0.077 | glycan array binding signal (z-score) [19]: -0.076 | glycan array binding signal (z-score) [20]: -0.078 | glycan array binding signal (z-score) (Neu5Ac(a2-8)Neu5Ac): -0.066 | glycan array binding signal (z-score) [21]: -0.079
